# VP16 counter: VP16 counterscreen qHTS for inhibitors of ROR gamma transcriptional activity | Drosophila S2 Gal4-VP16 UAS-luciferase, luminescence, 20 h | Potency, µM (top dose mostly 53.6 µM), for inactives: at the highest dose activity, negative = inhibition, usual class: inhibitors | hit rate 3.5% among 310,000;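 note: Gal4-VP16 expression switched on by copper sulfate through the metallothionein promoter; potency is the fitted concentration of half-maximal effect; nearly all actives have a fitted effect of over 50% in size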
# ELG1 repair inh: qHTS screen for small molecules that inhibit ELG1-dependent DNA repair in human embryonic kidney (HEK293T) cells expressing luciferase-tagged ELG1 | HEK293T ELG1-luciferase reporter, luminescence, 16 h; DNA damage induced by 5-fluorouridine | Potency, µM (top dose mostly 46.1 µM), without a hit: top-dose activity change, negative = inhibition, hits mostly inhibitors | AID 504467, 2011 | hit rate 2.3% among 330,000; note: potency is the fitted concentration of half-maximal effect; nearly all actives have a fitted effect of over 55% in size
#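 Luminescence from the luciferase reporter, measured 30 min after ONE-Glo reagent at room temperature, was the read-out. Beforehand, 2,000 cells per well were exposed for 16 hr at 37 °C to 5-fluorouridine together with compound or vehicle.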
# RORg inh: qHTS for inhibitors of ROR gamma transcriptional activity | Drosophila S2 Gal4-RORgamma UAS-luciferase reporter, 20 h | Potency, µM (series often up to 53.6 µM), inactives show top-dose activity change, negative = inhibition, hits mostly inhibitors | Nuclear receptor ROR-gamma (Mus musculus), P51450 | hit rate 5.4% among 310,000; note: potency is the fitted concentration of half-maximal effect; nearly all actives have a fitted effect of over 60% in size
# Target sequence (P51450 whole entry, looked up, the tested form may be a part): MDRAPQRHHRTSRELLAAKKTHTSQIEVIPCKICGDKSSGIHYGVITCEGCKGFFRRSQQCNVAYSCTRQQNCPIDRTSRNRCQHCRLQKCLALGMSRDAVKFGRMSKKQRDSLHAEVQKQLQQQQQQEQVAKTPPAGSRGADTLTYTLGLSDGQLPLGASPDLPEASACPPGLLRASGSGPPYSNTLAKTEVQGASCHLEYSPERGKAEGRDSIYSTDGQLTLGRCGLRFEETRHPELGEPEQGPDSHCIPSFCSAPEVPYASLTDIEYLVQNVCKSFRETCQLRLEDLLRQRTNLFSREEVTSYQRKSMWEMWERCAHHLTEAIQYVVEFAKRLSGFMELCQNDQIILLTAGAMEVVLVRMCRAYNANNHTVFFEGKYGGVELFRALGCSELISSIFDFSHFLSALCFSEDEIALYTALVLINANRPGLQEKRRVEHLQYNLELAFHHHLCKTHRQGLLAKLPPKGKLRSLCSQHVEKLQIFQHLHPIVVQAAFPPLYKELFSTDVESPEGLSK
#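 In this cell-based reporter format, copper sulfate (700 uM final) drives Gal4–ROR gamma fusion expression from a metallothionein promoter in Drosophila Schneider cells; compounds preincubated 1 hr, reporter read after 20 hr at ambient temperature.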
# B2AR arrestin: qHTS assay of beta-arrestin-biased ligands of beta2-adrenergic receptor; beta-arrestin recruitment to beta2AR, cell-based reporter; Beta-2 adrenergic receptor (Homo sapiens), P07550; hit rate 0.02% among 330,000; AID 492947, 2010; Potency, µM (top dose mostly 46.1 µM), for inactives: at the top dose activation, actives largely listed as activators;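 note: potency is the fitted concentration of half-maximal effect; 0% = DMSO controls and full agonism = EC100 isoproterenol or metaproterenol; nearly all actives have a fitted effect of over 65% in size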
# TSHR antag: Antagonists of the Thyroid Stimulating Hormone Receptor: HTS campaign | activity change, negative = inhibition, % at 11.5 µM | AID 504810, 2011 | Thyrotropin receptor (Homo sapiens), P16473 | TSHR-expressing cells, TSH-stimulated cAMP HTRF, 2 h; stronger effect = lower value | hit rate 0.2% among 330,000;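 active = activity change below a set negative limit, meaning inhibition stronger than a set level, cut at about -70% in these data; inconclusive = activity change between two set negative limits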
#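 Competitive HTRF cAMP read-out (cryptate anti-cAMP antibody, cAMP-d2; 30 min, room temperature) in freshly harvested TSHR cells. Compounds added before TSH at EC80 (4nM final), followed by 2 hours' incubation at 37 deg C.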
# * marks the source's active call; other numbers are inactive results; ? = inconclusive; . = not tested or not shown; ! = not confirmed by another sample; [ ] = remark or other dose. Hits are enriched below; roughly 7.5% of the tested compounds scored in any of these assays. Unless noted, calls come from the whole dose curve; as a rule, active = well fitted curve in the direction sought with a large enough effect; inconclusive = small, poorly fitted or top-dose-only effect, or another doubt; inactive = no such curve, though single readings can be large; an effect the other way counts as inactive or inconclusive. Unless noted, % is set by controls: 0 for no effect and ±100 for the full control effect.
SMILES,VP16 counter,ELG1 repair inh,RORg inh,B2AR arrestin,TSHR antag
Cn1c(=O)c2c(ncn2CCOc2ccc(F)cc2)n(C)c1=O,?,?,?,0%,-1
COC(=O)c1cc(OC)c(OC)cc1NC(=S)NC(=O)c1ccco1,-24%,7%,8.9µM*,0%,-5
CC(C)=CCC/C(C)=C/CO/N=C1/C[C@@H](O)[C@@H](O)[C@@H]2[C@@H]3C(=O)N(C[C@@H]4CCCO4)C(=O)[C@H]3CC[C@@H]12,3%[10 µM],.,-5%[10 µM],.,.
NC(N)=NCC1COc2ccccc2O1 (centres undefined),-10%,.,13%,.,.
CC(C)(C)OC(=O)[C@H](Cc1ccccc1)NC(=O)c1nc[nH]c1C(=O)N1CCN(C(=O)OC(C)(C)C)CC1,?,?,11µM*,0%,-11
Cc1ccc(/C=N/NC(=O)c2cccc(S(=O)(=O)Nc3ccccc3Cl)c2)s1,5µM*,-7%,7.1µM*,0%,-10
C=CCC1C=CC(OC(=O)OCC)C(COC(=O)OCC)O1 (centres undefined),-4%[10 µM],.,0%[10 µM],.,.
Cc1ccc(C(=O)COC(=O)COc2ccccc2[N+](=O)[O-])s1,.,7%,.,0%,-1
CCCn1c(NC(=S)Nc2ccccc2)nc2ccccc21,1.1µM*,?,1µM*,-1%,-2
Cc1ccccc1C(=O)NC(=S)NC1CCSC1=O (centres undefined),-19%,-4%,11µM*,-1%,-1
COc1ccc(/C=C/c2ccncc2)c2ccccc12,-5%,.,-29%,.,.
CCOC(=O)N1CCC(NC(=O)CSCc2nc(-c3ccc(OCC)cc3)oc2C)CC1,-4%,13µM*,4%,10%,-4
COc1ccccc1C1C(C(C)=O)=C(C)N=c2s/c(=C\c3cc(OC)c(OC)c(OC)c3)c(=O)n21 (centres undefined),-3%,23µM*,9%,0%,9
Cc1cccc(N2CCN(C(=O)c3ccc(CS(=O)(=O)c4ccccc4C)o3)CC2C)c1 (centres undefined),?,9.2µM*,15%,0%,-21
S=c1[nH]nc(COc2ccccc2)n1/N=C/c1ccc(Cl)cc1Cl,-21%,-8%,7.1µM*,0%,-2
Cc1nn(-c2ccc([N+](=O)[O-])cc2)c2c1C(c1cccc(Br)c1)N1C(=N2)C(=O)Nc2ccccc21 (centres undefined),2%,?,-20%,0%,2
CC(C)c1ccc(N2C(=O)CC(NNC(=O)c3ccccc3Cl)C2=O)cc1 (centres undefined),3.2µM*,-2%,?,-1%,-4
Cc1ccc(C)c(OCCCC(C)(C)C(=O)O)c1,20µM*!,-6%,-5%,4%,23
CCCCn1c(SCC(=O)NCCOC)nc2ccc(N3CCOCC3)cc2c1=O,-17%,11%,?,-1%,12
Cc1cc(C)n(-c2nc(NCCN(C)C)c3c4c(sc3n2)CCCC4)n1,-14%,?,-17%,0%,26
Clc1cc(Cl)c(OCC#CI)cc1Cl,5.6µM*,.,7.1µM*,.,.
O=C(Nc1ccccc1)/C(=C\c1cccs1)NC(=O)c1ccccc1,?,?,-56%,0%,22
CSCc1c(C(=O)OCC(=O)c2ccc[nH]2)oc2ccccc12,.,4%,.,0%,1
COc1cc(OC)cc(C(=O)NC(=S)N2CCCCCC2)c1,1.1µM*,5%,0.5µM*,0%,-4
Cc1ccc(NS(=O)(=O)c2cccc(C(=O)NCCc3c[nH]c4ccccc34)c2)c(C)c1,22µM*,?,?,-1%,-11
SMILES,VP16 counter,ELG1 repair inh,RORg inh,B2AR arrestin,TSHR antag
Cc1ccc(NC(=O)NCC2CCN(Cc3cccc(Cl)c3)CC2)cc1Cl,-24%,?,20µM*,0%,4
C=CCn1c(=O)/c(=C/c2cc(OC)c(OC)c(OC)c2)s/c1=C(/C#N)c1nc2ccccc2n1C,0%,4.1µM*,-38%,0%,9
Cc1c(C(=O)NCc2c(F)cc(F)cc2F)oc2ccc(S(=O)(=O)N3CCOCC3)cc12,-4%,29µM*,-1%,0%,4
Cc1ccc(CNC(=O)Cc2ccc(NC3=NC4CS(=O)(=O)CC4S3)cc2)cc1 (centres undefined),1%,?,-18%,-1%,16
COc1ccccc1NS(=O)(=O)c1cccc(C(=O)OCC(=O)Nc2cc(C)on2)c1,-25%,-17%,11µM*,0%,7
S=C(NCCN1CCOCC1)N/N=C/c1cccs1,4.5µM*,-5%,1.3µM*,?,-3
CC(NC(=O)c1ccc([N+](=O)[O-])o1)C12CC3CC(CC(C3)C1)C2 (centres undefined),-13%,6%,2.5µM*,-1%,?
c1c2c(cc3sc(N4CCOCC4)nc13)OCCO2,4.5µM*,?,3.5µM*,-1%,4
COc1cccc(/C=N/NC(=O)CN2CC(c3ccccc3)CC2=O)c1O (centres undefined),1.3µM*,-12%,0.56µM*,-1%,6
O=C(O)CCCCCCCCCC(=O)c1cccs1,3.5µM*,13%,10µM*,0%,-6
Cc1ccc(/C=N/n2c(COc3ccccc3)n[nH]c2=S)o1,8%[10 µM],-13%,?,0%,4
O=C(Nc1nnc(-c2ccccc2)o1)NC1CCCCC1,4.5µM*,19%,2.5µM*,-1%,-17
CC(C)(C)[C@@H](O)C(Cc1ccc(Cl)cc1)n1cncn1 (some centres undefined),1%,.,-4%,.,.
COc1ccc(CNC(=O)C2CCC(CNS(=O)(=O)c3ccc(C)cc3)CC2)cc1 (centres undefined),6%,-12%,0%,0%,4
COc1ccccc1/C(O)=C(\C#N)c1nc2ccccc2[nH]1,-7%,3%,1.4µM*,0%,-2
C=CCC1(CC=C)CCCN1C(=O)c1cc(COc2ccc(C)nc2)on1,8.9µM*,?,?,0%,-49
Cc1ccc(N2C(=O)C3C4C=CC(CNC(=S)Nc5ccc(F)cc5)(O4)C3C2=O)cc1 (centres undefined),4µM*,-5%,4.5µM*,-1%,28
CC(NNC(=O)c1ccccc1)c1ccccc1 (centres undefined),0%,.,4%,.,.
Cc1ccc(Cl)cc1NC(=O)c1cnn2c1NC(c1ccco1)CC2C(F)(F)F (centres undefined),-9%,18µM*,16%,0%,-19
CCN(CC)C(=O)COc1ccc(N(C)S(=O)(=O)c2ccc(NC(C)=O)cc2)cc1,-11%,?,0%,0%,12
N#C/C(=C/c1cccs1)c1nc2ccccc2[nH]1,-21%,?,?,0%,-13
CC(=O)NCCNc1nc(-c2cccc(C#N)c2)nc2ccccc12,1%,.,13%,.,.
COc1ccc(-c2cc(C(F)(F)F)nc(S(=O)(=O)CCCC(=O)Nc3cccnc3Cl)n2)cc1OC,?,?,1.6µM*,0%,16
CO[C@]1(NC(=O)[C@H](C(=O)O)c2ccc(O)cc2)C(=O)N2C(C(=O)O)=C(CSc3nnnn3C)CO[C@H]21,-6%[17 µM],.,-2%[2.98 µM],.,.
Cc1cc(NC(=O)CSc2nc(-c3ccco3)cc(C(F)(F)F)n2)n(-c2ccccc2)n1,14%,?,28%,-1%,4
CCOC(=O)CC(=O)COc1nc2cc3c(nc2o1)CCCC3,0%,?,2%,0%,-11
